Compounds without any hit were thinned out: in the full panel of roughly 83,000, 20% have a hit.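 In brief: 96-well plates, 48 h treatment, single concentration, percent growth endpoint.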 Unmarked numbers belong to inactive results. Calls of active or inactive are those of the source. How the source made its calls: active means growth percent below 10; inactive means the rest.

In this assay the test system is M14 melanoma. Put plainly: NCI-60 one-dose screen, 48 h (100 = growth as untreated, 0 = no growth, -100 = all killed). Conditions: 10 µM unless noted.
In the case of `COc1ccc(Cn2cc3c(c2-c2ccc(OC)cc2)CCc2cnoc2-3)cc1`, the growth is 1.32% (active).

With `COc1ccc2oc(=O)cc(CN3C(=O)S/C(=C\c4ccc(Cl)cc4)C3=O)c2c1`, the growth is 96.2%.

`COc1cc(-c2nc(/C=C3/C(=O)Nc4ccccc43)c3ccccn23)cc(OC)c1OC`: the growth was 77.6%.

With `CCNc1nnc(COc2ccc(CNC(=O)CCCC/C=C/C(C)C)cc2OC)o1`, the growth was 102%.

For `CC([C@H]1CC=C2C3CCC4=C[C@@H](N(C)C)CC[C@]4(C)C3CC[C@@]21C)N(C)C` (some centres not stated), the growth was -56.8% (active).

On to `CCS(=O)(=O)OCCO[C@H]1Cc2cc3ccc(=O)oc3cc2OC1(C)C`, for which the growth was 104%.

`O=C1c2ccccc2CCc2ccccc21`: the growth is 96.2%.

For `O=C(/C=C/c1c[nH]c2ccccc12)c1cc2ccccc2o1`, the growth is 84.2%.

Take `CCCCCCCCCCCCCCCCC(=O)O.CCCCCCCCCCCCCCCCCC(=O)O.CCCCCCCCCCCCCCCCCC(=O)O.CCCCCCCCCCCCCCCCCC(=O)O.CCCCCCCCCCCCCCCCCC(=O)O.CO[CH-]OC12COC1CC(O)C1(C)C(O)C(OC(C)O)C3=C(C)C(OC(=O)C(O)C([NH-])c4ccccc4)CC(O)(C(OC(=O)c4ccccc4)C21)C3(C)C.[Cu+].[Zn].[Zn].[Zn].[Zn].[Zn]` (configuration not stated): the growth is 35.5%.

In the case of `N#Cc1ccc(NC2c3ccccc3CC2O)cc1` (configuration not stated), the growth is 106%.

As for `C=CCN(C)C`, the growth was 107%.

Regarding `Cc1ccc(C(=O)NN)cc1`, the growth was 113%.

Turning to `CC[C@@H](C)/C=C(C)/C=C/C(=O)c1c(O)c(-c2ccc(OC(=O)[C@@]34CC[C@@](C)(C(=O)O3)C4(C)C)cc2)cn(O)c1=O`, the growth is -35.8% (active).

For `Cc1c(CN(C)C)cc(C(C)C)cc1C(C)C`, the growth is 108%.

For the compound `CC1(c2ccc(Br)cc2)NC(=O)NC1=O` (configuration not stated), the growth is 103%.

Take `Oc1ccc2ccccc2c1/C=N\Nc1ccccn1`: the growth was -22.5% (active).

For the compound `C=C(C)[C@@H]1CC[C@]2(COC(=O)c3ccccc3C(=O)O)CC[C@]3(C)[C@H](CC[C@@H]4[C@@]5(C)CCCNC(C)(C)[C@@H]5CC[C@]43C)[C@@H]12`, the growth is 61.7%.

Turning to `COC1=C(OC)C(=O)c2ccccc2C1=O`, the growth is 105%.

For the compound `C=C1CCC2C3(C)COC(c4ccccc4)OC3CCC2(C)C1C/C=C1/C(=O)OCC1O` (configuration not stated), the growth was 80.6%.

In the case of `CCCCCC(=C/c1ccccc1)/C=N/N=C(N)N`, the growth was -64.5% (active).

As to `O=C1C(Cl)=C(SC2=NCCN2)C(=O)c2ccccc21`, the growth is 4.35% (active).

With `COC(=O)Nc1nc2ccc(C(=O)c3ccccc3N(C)C3COC3)cc2[nH]1`, the growth was 12.8%.

In the case of `C[C@@H](c1ccc2c(c1)[nH]c1ccc(Cl)cc12)c1nc2ccc(Cl)cc2[nH]1`, the growth is 100%.

Consider `O=c1oc2ccc3ccccc3c2cc1-c1ccnc2[nH]c(=S)[nH]c(=O)c12`, for which the growth was 105%.

Take `O=S(=O)(Cc1cccc2c(CS(=O)(=O)c3ccc(Cl)cc3)cccc12)c1ccc(Cl)cc1`: the growth is 102%.

On to `COc1ccc(CN2C(=O)/C(=C\C(=O)c3ccc(OCCN4CCCC4)cc3)c3ccccc32)cc1`, for which the growth was 79.6%.

`Cc1cc(CSc2ccc(Cl)cc2)ccc1N`: the growth is 101%.

(Values after PubChem BioAssay (NCI).)
